# PfHsp40 rescue: rescue of yeast from PfHsp40 toxicity, primary screen, S. cerevisiae, ATP luminescence | S. cerevisiae expressing PfHsp40, growth rescue | 340,000 compounds, 0.68% hits | growth rescue, % at 12.5 µM | AID 504582, 2011; in the data active = growth rescue above about 28%, passing the limit was not always enough;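 note: yeast W303a lacking pdr1 and pdr3 grown in galactose medium; growth measured after three days at 30 °C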
# PrP UTR inh: inhibition of PrP 5' UTR reporter expression; 340,000 compounds, 0.35% hits; inhibition, % (test concentration not listed); AID 488862, 2010; cell-based PrP 5' UTR mRNA reporter, plate reader; in the data active = inhibition above about 52%
# Yp Topo-I inh: Yersinia pestis topoisomerase I inhibitors, primary screen, biochemical, cleavage product accumulation, plate reader, single point; DNA topoisomerase I (Yersinia pestis CO92); activity, % at 10 µM; Y. pestis Topo-I cleavage product accumulation; 360,000 compounds, 0.064% hits; in the data active = activity above about 50%, passing the limit was not always enough
# ugtP null kill: growth inhibition of ugtP-null S. aureus, primary screen, RN4220 ugtP deletion, OD600. 16 h. growth inhibition, % (no concentration beside the values). 330,000 compounds, 0.54% hits. AID 1259309, 2017; in the data active = growth inhibition above about 68%
# RN4220 kill: growth inhibition of S. aureus RN4220, primary screen, OD600; 16 h; 330,000 compounds, 0.33% hits; AID 1259311, 2017; inhibition, % (no concentration beside the values); in the data active = inhibition above about 85%
# BJeLR viability: MLPCN primary cell-based screen for lethality selective to Ras in HRASV12 cells; BJeLR (HRASV12) viability, CellTiter-Glo ATP luminescence, 48 h; AID 1554, 2009; inhibition, % (concentration not given with the values); 300,000 compounds, 0.17% hits; in the data active = inhibition above about 50%
# Numbers stand for hits; n = inactive; x = no result given. Sampled rows, rich in hits. Any-hit rate of the full collection: about 1.4%.
SMILES,PfHsp40 rescue,PrP UTR inh,Yp Topo-I inh,ugtP null kill,RN4220 kill,BJeLR viability
COc1cc2cnc(CCOC3CCCCO3)cc2cc1OC (stereo not drawn),x,x,x,n,n,x
CCN1C(=O)/C(=C2\C=Cc3cc(C)ccc3N2CC)OC1=S,n,n,n,x,x,n
COc1ccc(C2C=CCN(C(=O)OCc3ccccc3)CC(=O)N2Cc2ccc(F)cc2)cc1 (stereo not drawn),x,x,x,n,n,x
COc1ccc(C)cc1N=Nc1ccc(O)c2ncccc12,n,n,n,n,n,n
CC1CN(C(C)CO)C(=O)c2cccc(NC(=O)CCC(F)(F)F)c2OC1CN(C)S(=O)(=O)c1ccc(F)cc1 (stereo not drawn),x,x,x,n,n,x
CC(N)=C(C#N)C(=O)CSc1nc2ccccc2c(=O)n1CCCO,x,x,x,n,n,x
CC(=O)Oc1c(/C=C(\C#N)C(N)=O)[nH]c2ccccc12,n,n,n,87,96,n
CCN(CC)c1ccc2nc3c4ccccc4c(=O)cc-3oc2c1,x,x,x,n,n,n
Clc1ccccc1CN(Cc1ccco1)Cc1nnnn1C1CCCC1,331,n,n,n,n,n
COC(=O)C1=C(C)N(Cc2ccccc2)C(=NCCCCO)NC1c1cccc(C(F)(F)F)c1 (stereo not drawn),x,x,x,n,n,x
COc1ccc(Cn2c(O)c(/C=N/NC(=O)c3ccccc3O)c(=O)[nH]c2=O)cc1,n,n,n,n,n,n
CC(=O)NCCc1c(C)n(Cc2ccccc2)c2ccccc12,64,n,n,n,n,n
C#CCOCCOCCOCCNc1nc(N2CCN(C(=O)CCCCCCCCCCNC(=O)C(C(C)O)n3cc(C)nn3)CC2)nc(N2CCN(C(=O)CCCCCCCCCCNC(=O)C(C(C)O)n3cc(C)nn3)CC2)n1 (stereo not drawn),x,x,x,n,n,x
O=C(NC1CCCC1)c1cccc2c1C(=O)c1ccc(C=Cc3ccccc3)cc1S2(=O)=O,x,x,x,n,n,x
CCOC(=O)OC(C)OC(=O)C1N2C(=O)C(NC(=O)C(N)c3ccccc3)C2SC1(C)C (stereo not drawn),x,x,x,100.1,100.6,x
CCOC1OC(C(=O)O)=CC(C(C)(C)C)C1CCCO (stereo not drawn),x,x,x,n,n,x
COC(=O)C1=C(c2ccc3ccccc3c2)CC2CCC1N2C(=O)NCCCOC(C)C (stereo not drawn),x,x,x,n,n,x
Cc1ccnc(NC(c2ccccc2)c2ccc3cccnc3c2O)c1 (stereo not drawn),153.7,n,n,n,n,x
CCOc1cccc(C(=O)NC(=S)Nc2ccc(N3CCN(CC)CC3)cc2)c1,n,n,n,94,n,n
CCCOc1ccc(Cc2c(Cl)nc(SC)nc2N(C)C)cc1,n,n,n,87.3,n,n
CC1CN(C(C)CO)C(=O)c2cc(NC(=O)Cc3cn(C)c4ccccc34)ccc2OC1CN(C)S(=O)(=O)c1ccc(F)cc1 (stereo not drawn),x,x,x,n,n,x
COc1ccc(NC(=O)C(=O)NCCN2CCN(C(=O)c3cccs3)CC2)cc1,58,n,n,n,n,n
OC(COc1ccc(Cl)cc1Cl)Cn1ccnc1 (stereo not drawn),n,x,n,n,n,n
COC1C=CO[C@@]2(C)Oc3c(C)c(O)c4c(O)c(c(C=NN5CCN(C6CCCC6)CC5)c(O)c4c3C2=O)NC(=O)C(C)=CC=CC(C)C(O)C(C)C(O)C(C)C(OC(C)=O)C1C (stereo partly drawn),x,x,x,98.2,99.0,x
CN(C)S(=O)(=O)c1ccc(C(=O)Nc2nnc(-c3cccs3)o2)cc1,n,n,n,n,n,n
SMILES,PfHsp40 rescue,PrP UTR inh,Yp Topo-I inh,ugtP null kill,RN4220 kill,BJeLR viability
COc1cc(C=C2N=C(c3ccccc3)OC2=O)c(F)cc1OCc1ccccc1,x,x,x,n,n,x
CC(C)NC(=O)N(C)CC1Oc2c(NS(=O)(=O)c3cccs3)cccc2C(=O)N(C(C)CO)CC1C (stereo not drawn),x,x,x,n,n,x
CCn1c(=O)c(C(=O)NCc2ccc(OC)c(OC)c2)c(O)c2ccccc21,n,n,n,n,n,n
Cc1ccc(CS(=O)Cc2ccc(C(=O)N3CCN(c4cccc(C)c4C)CC3)o2)cc1 (stereo not drawn),x,x,n,x,x,x
O=C1NC(=S)SC1=Cc1ccccc1Cl,n,n,n,100,98,x
Oc1cc(-c2ccncc2)cc2cccnc12,n,n,n,95,101,x
Cc1cccc(C=NNC(=O)c2ccc(Cl)cc2)c1O,x,x,x,n,93,x
CCCCCCCCCCC(=O)NNC(=O)c1c(O)c2ccccc2n(CC)c1=O,x,x,x,98.8,96.9,n
O=C1OCC2=C1C(c1ccc(F)cc1)c1cc3c(cc1N2)OCO3 (stereo not drawn),n,n,n,n,n,x
C#CCOCCOCCOCCNc1nc(N2CCN(C(=O)CCCCCCCCCCNC(=O)C(CCSC)n3cc(CCO)nn3)CC2)nc(N2CCN(C(=O)CCCCCCCCCCNC(=O)C(CCSC)n3cc(CCO)nn3)CC2)n1 (stereo not drawn),x,x,x,n,n,x
O=C(Nc1ccc(F)cc1)Nc1cc(OCC(F)(F)F)cc(OCC(F)(F)F)c1,n,n,n,100,92,n
CN(Cc1cnc2nc(N)nc(N)c2n1)c1ccc(C(=O)N[C@@H](CCC(=O)O)C(=O)O)cc1,n,n,n,x,x,75.9
COc1cccc(-n2c(SCc3ccccn3)nc3c(c2=O)SCC3)c1,62.5,n,n,n,n,n
CCCCn1nc(C(=O)NC(CCSC)c2nc3ccccc3[nH]2)c2ccccc2c1=O (stereo not drawn),x,x,x,n,n,x
CC1(C)CC(=O)C2=C(C1)c1c(ccc3ccccc13)NC2c1ccc(C(=O)O)cc1 (stereo not drawn),n,n,n,n,n,n
CNC[C@H](CC1CCCCC1)NC[C@H](Cc1ccccc1)NCCC12CC3CC(CC(C3)C1)C2,n,n,n,x,x,68.6
CSCc1cc(N(C)c2ccccc2)nc(-c2ccccn2)n1,111,n,n,x,x,n
CC1(C)Cc2ccccc2-c2nnc(SCC(=O)Nc3nc4ccccc4s3)n21,n,n,n,98,88,n
Cn1c(COc2cccc3ccccc23)nnc1SCC(=O)OC1CCCCC1,n,n,n,92,97,n
CC1CN(C(C)CO)C(=O)Cc2cc(NS(C)(=O)=O)ccc2OC1CN(C)CC1CC1 (stereo not drawn),x,x,x,n,n,x
CCn1ncc(/C=N\NC(=O)c2ccc3c(c2)c(C)c(C)n3Cc2ccccc2)c1C,n,n,n,x,x,n
COC(=O)C1=C(c2ccc(OC)c(OC)c2)CC2CCC1N2C(=O)NCc1cc(C)oc1C(F)(F)F (stereo not drawn),x,x,x,n,n,x
CCCn1c(=O)c(C(=O)NNS(=O)(=O)c2ccc(Cl)cc2)c(O)c2ccccc21,n,n,n,100.4,99.1,n
COC(=O)c1ccc(C2CC(=O)O2)cc1 (stereo not drawn),x,x,x,n,n,x
CC(C)(C)c1cc(NCCCn2ccnc2)n2ncc(-c3ccc(Cl)cc3)c2n1,70,n,n,n,n,n
